Screens as filed in PubChem.
AmpC det inh – blocks E. coli AmpC beta-lactamase in presence of detergent. P00811. purified AmpC, nitrocefin hydrolysis with detergent. Potency, µM (highest dose often 28.7 µM), for inactives: top-dose activity change, negative = inhibition. hit rate 0.09% among 71,000; active means well fitted curve in the direction sought with a large enough effect; inconclusive means small, poorly fitted or top-dose-only effect; further: on the % scale 0 is the no-effect control and ±100 the full control effect
Target sequence (P00811 whole entry, looked up): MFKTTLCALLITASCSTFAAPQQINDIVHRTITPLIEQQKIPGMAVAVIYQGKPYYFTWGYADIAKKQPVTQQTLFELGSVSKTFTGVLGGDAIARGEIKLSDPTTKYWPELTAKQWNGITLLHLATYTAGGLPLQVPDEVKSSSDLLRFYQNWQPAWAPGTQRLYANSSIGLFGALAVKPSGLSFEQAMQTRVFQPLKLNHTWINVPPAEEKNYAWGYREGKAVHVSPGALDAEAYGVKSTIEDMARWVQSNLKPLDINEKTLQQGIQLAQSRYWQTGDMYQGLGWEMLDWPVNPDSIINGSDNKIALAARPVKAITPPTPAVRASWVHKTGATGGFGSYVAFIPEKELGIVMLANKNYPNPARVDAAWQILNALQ
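E. coli AmpC (5.3 nM) in 20 mM phosphate pH 7.0 with 0.01% Triton X-100, preincubated 15 min RT with compound; nitrocefin (2 uL of 800 uM stock) hydrolysis followed by 480 nm absorbance every 20 s over 4 min.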
SmPrx2 inh – Schistosoma mansoni Prx2 inhibition. S. mansoni Prx2 activity coupled to TGR/GSH (TGR is thioredoxin glutathione reductase), NADPH fluorescence loss, qHTS. Potency, µM. hit rate 0.07% among 65,000
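Purified S. mansoni TGR and Prx2 in pH 7.4 phosphate buffer with EDTA and Tween-20 were preincubated with compounds for 15 min. Further NADPH/GSH was added, then a 2.5 mM H2O2 aliquot initiated turnover, followed kinetically by NADPH fluorescence.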
AmpC inh no det – AmpC beta-lactamase inhibition, detergent-free assay. hit rate 1.8% among 71,000. Potency, µM (titrated, usually from 28.7 µM), without a hit: top-dose activity change, negative = inhibition. AID 585. AmpC nitrocefin hydrolysis, absorbance 480 nm, no detergent. P00811; further: % of control where 0% means no effect
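Enzyme, pH 7.0 phosphate. Compound titrations were pre-incubated with AmpC for 15 min at room temperature before nitrocefin (stock 800 uM) addition; product formation was recorded at 480 nm every 20 s for 4 min.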
Anthrax LT inh – inhibitors of anthrax lethal toxin internalization | Cells, anthrax lethal toxin internalization, FRET ratio (460/530) | Potency, µM (highest dose often 40 µM), for the others: top-dose activity change, negative = inhibition, usual class: inhibitors | hit rate 0.67% among 70,000; further: on the % scale 0 is the no-effect control and ±100 the full control effect; nearly all actives have a fitted effect of over 50% in size
The depositor's hits bear a star; ? = inconclusive; . = no result shown; + = active, no number; ! = a repeat was not active; [ ] = remark or other dose. The list is not random: actives were taken first. Their share in the collection is about 2.6%. Unless noted, the call rests on the fitted dose curve. Potency means the concentration at half of the fitted maximal effect.

SMILES	AmpC det inh	SmPrx2 inh	AmpC inh no det	Anthrax LT inh
COc1ccc(OC)c(NC(=O)c2nnn(Cc3ccccc3C)c2N)c1	1.8%	>57	14.2%	-16.2%
CN(C)CCCN1c2ccccc2Sc2ccc(Cl)cc21	0.7%[12.8 µM]	>57	51.9%[12.8 µM]	?
CCN1CCCC1CNC(=O)c1cc2c(C)nc3ccccc3c2o1 (stereo not given)	-2.1%	>57	-8.9%	?
COc1ccc(C2=NOC(C(=O)Nc3ccc(C)cc3)C2)cc1OC (stereo not given)	-2.6%	>57	48.5%	3.2%
O=C(Cn1ncc2c(=O)oc3ccccc3c21)N1CCCc2ccccc21	-1.5%	>57	14.8%	-4.2%
C=C1C/C(=C\C)C(=O)O[C@@H]2CCN3CC=C(COC(=O)[C@]1(C)O)[C@H]23	-3.0%	>57	-5.0%	.
COc1ccc(C2CC(=O)N3CN(Cc4ccco4)CSC3=C2C#N)cc1 (stereo not given)	-2.8%	>57	-3.5%	?
CCN(CCNC(=O)C1CCCN(S(=O)(=O)c2cnc[nH]2)C1)c1ccccc1 (stereo not given)	13.3%	>57	3.98µM*[single pt active]	-8.3%
CCOC(=O)C1CCN(c2c(N3CCN(c4ccccc4OC)CC3)c(=O)c2=O)CC1	6.7%	>57	10.7%	-6.0%
Cc1noc(C)c1C(=O)N1CCC2(CCN(Cc3ccncc3)CC2)CC1	1.3%	>57	7.1%	9.9%
CCc1ccc(Cn2nnc(C(=O)Nc3cccc(C)c3)c2N)cc1	9.7%	>57	3.98µM*[single pt active]	-9.3%
CCCCCCCCCCCC1=C(O)C(=O)C=C(O)C1=O	-14.3%	>57	3.98µM*	?
COc1cccc(-n2c(Cc3cc(=O)[nH]c(=O)[nH]3)nnc2SCC(=O)NC2CCCCC2)c1	15.8%	>57	?	0.9%
CN1CCCC[C@@H]1CCN1c2ccccc2Sc2ccc(S(C)=O)cc21 (stereo not given in full)	-1.6%[5.75 µM]	>57	-1.8%[5.75 µM]	-1.3%[8 µM]
COc1cccc(-c2nc(CS(=O)CC(=O)NCc3ccccc3)c(C)o2)c1 (stereo not given)	13.0%	>57	3.98µM*[single pt active]	-0.9%
COc1ccc(C2=NOC(C(=O)Nc3cc(C)nn3-c3ccccc3)C2)cc1OC (stereo not given)	15.0%	>57	3.98µM*[single pt active]	-2.1%
Oc1ccc(Cl)cc1Cc1cc(Cl)ccc1O	3.9%	.	?	15.8µM*
O=C(Cn1c(=O)sc2ccccc21)Nc1ccc(S(=O)(=O)N2CCCCC2)cc1	-4.5%	>57	6.31µM*	-1.7%
CC(C)C(NS(=O)(=O)c1ccc2c(c1)oc(=O)n2C)C(=O)N1CCN(c2ccccc2F)CC1 (stereo not given)	15.4%	>57	3.98µM*[single pt active]	?
Cc1oc(C)c2c(=O)ccc3c(c12)OC(N)=C(C#N)C3c1ccccc1 (stereo not given)	-3.9%	>57	-16.8%	-23.9%
O=C(NCc1ccc2c(c1)OCO2)c1ccc(NS(=O)(=O)c2ccc3c(c2)OCCO3)cc1	-1.9%	>57	10µM*	-9.5%
Cn1c(=O)c(-c2ccc(Cl)cc2)nc2cnc(Oc3ccccc3)nc21	-0.1%	>57	-16.2%	?
COc1ccccc1S(=O)(=O)Cc1ccc(C(=O)NC2CCCCC2)o1	-1.0%	>57	11.7%	-8.9%
Cn1c(=O)c(CCc2ccccc2)nc2cnc(Oc3ccccc3)nc21	-0.5%	>57	16.7%	?
c1cc(CN2CCCCC2)cc(OCCCNc2nc3ccccc3s2)c1	-0.5%	>57	74.5%	25.1µM*!
SMILES	AmpC det inh	SmPrx2 inh	AmpC inh no det	Anthrax LT inh
CCOC(=O)c1c(-c2ccc(C)o2)csc1NC(=O)CSc1nnnn1-c1ccccc1	0.0%	>57	12.6µM*	?
COc1cc(C2CC(=O)N3CN(Cc4ccco4)CSC3=C2C#N)ccc1OCc1ccccc1 (stereo not given)	9.4%	>57	3.98µM*[single pt active]	?
O=C(Nc1nccs1)C1(S(=O)(=O)c2ccc(Cl)cc2)CC1	-3.2%	>57	4.3%	8.3%
O=C(Cn1c(=O)oc2cc(S(=O)(=O)N3CCCCCC3)ccc21)NC1CCCCCCC1	9.3%	>57	3.98µM*[single pt active]	-8.3%
CN(C)CC(C(=O)c1ccccc1)c1ccccc1 (stereo not given)	-2.9%	>57	-18.7%	10µM*
CCN(CC)CCCN(C(=O)c1cccs1)c1nc(-c2ccc(OC)cc2)cs1	-6.6%	>57	103.1%	10µM*
Cc1noc(C)c1-c1cc(NC2CCNCC2)ncn1	2.4%	>57	2.2%	0.9%
COc1ccc(-c2cc(-c3cc(F)ccc3O)[nH]n2)cc1OC	4.1%	>57	78.5%	10µM*
CCOC(=O)N1CCN(c2c(N3CCc4ccccc43)c(=O)c2=O)CC1	14.1%	.	3.98µM*[single pt active]	?
O=C(NCc1cccnc1)C1c2ccccc2C(=O)N1C1CCCC1 (stereo not given)	13.7%	>57	3.98µM*[single pt active]	-4.5%
CCOc1ccc(N(CC(=O)N2CCCC2)S(=O)(=O)c2c(C)noc2C)cc1	9.2%	>57	3.98µM*[single pt active]	-11.6%
Cc1ccc(S(=O)(=O)O[C@@H]2[C@H]([C@@H]3COC(C)(C)O3)O[C@H]3OC(C)(C)O[C@@H]32)cc1	-4.8%[5.75 µM]	>57	-11.2%[5.75 µM]	-3.9%[8 µM]
COc1cccc(CNC(=O)c2nnn(CC(=O)Nc3ccc(C)c(C)c3)c2N)c1	2.0%	>57	-8.4%	-11.5%
COc1ccc(C2CC(c3ccccc3C)n3nc(N)nc3N2)cc1 (stereo not given)	16.7%	>57	3.98µM*[single pt active]	2.6%
c1cc2c3c(c1)c1c(n3CCNC2)CCCC1	15.8µM*	>25.6	?	?
CC(=O)c1cccc(NC(=O)c2cnn3ccccc23)c1	10.2%	>57	3.98µM*[single pt active]	13.4%
Cn1c(C(=O)NCCc2c[nH]c3ccccc23)cc2sccc21	11.7%	>57	-5.9%	?
COc1ccccc1NC(=O)NCCN1C(=O)C2C3C=CC(C3)C2C1=O (stereo not given)	10.9%	>57	3.98µM*[single pt active]	-1.0%
COc1ccc(S(=O)(=O)Cc2ccc(C(=O)NC3CCCC3)o2)cc1	14.9%	>57	3.98µM*[single pt active]	-8.6%
O=C(CSc1nnc(Cc2ccccc2)o1)N1CCCc2ccccc21	12.1%	>57	28.0%	3.9%
Cc1nc2ccccc2c2oc(C(=O)Nc3ccc4c(c3)OCCO4)cc12	0.6%	>57	-1.4%	0.794µM*
COc1ccc(OC)c(-c2cc(C(=O)Nc3c(C)n(C)n(-c4ccccc4)c3=O)no2)c1	-1.7%	7.08*	35.7%	-6.4%
CCCS(=O)(=O)c1nnnn1-c1cccc(OC)c1	-7.0%	>57	-8.5%	3.16µM*
OCC(CO)(CO)N=Cc1cc(Br)ccc1O	3.7%	>57	-6.5%	-19.8%
O=C(c1cccc(F)c1)N1CCC2(CC1)CN(c1ccc(-c3ccccc3)cc1)C2	0.3%	>57	3.4%	-4.7%
SMILES	AmpC det inh	SmPrx2 inh	AmpC inh no det	Anthrax LT inh
CCOC(=O)CC1=NS(=O)(=O)c2ccccc2N1	13.7%	>57	0.4%	-4.3%
COc1ccccc1CNc1ccnc(-c2cccc(NS(C)(=O)=O)c2)n1	9.2%	>57	43.1%	?
C[C@@H](CO)NC(=O)[C@H]1C=C2c3cccc4[nH]cc(c34)C[C@H]2N(C)C1	1.9%	>57	-2.7%	?
C=C[C@@]1(C)C=C2CC[C@@H]3[C@](C)(CCC[C@@]3(C)C(=O)O)[C@H]2CC1	-8.1%	>57	-15.5%	?
c1ccc(C(c2ccccc2)N2CC3(CCNCC3)C2)cc1	-3.1%	>57	35.7%	10µM*
COc1ccccc1-c1nc(Nc2ccncc2)c2ccccc2n1	6.0%	?	22.3%	-3.9%
Cc1nnc(N2C(=O)C(O)=C(C(=O)c3ccco3)C2c2ccc(F)cc2)s1 (stereo not given)	11.7%	>57	3.98µM*[single pt active]	-5.0%
